Screening data (PubChem)
HCV inhibitor: blocks hepatitis C virus; Huh7.5.1 HCVcc-Cre infection, luciferase reporter, 44 h; Potency, µM (series often up to 41.8 µM), hits mostly inhibitors; 3.4% of 340,000 active; AID 651820
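1,000 cells/well; 4 h culture; + compound; + HCVcc-Cre (~0.5 moi); 44 h; luciferase substrate, RT 15 min; read 15 sec.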
HCMV antiviral: blocks human cytomegalovirus replication. HFF cells, HCMV-luciferase reporter, 72 h; stronger effect = lower value. activity change, negative = inhibition, % at 57.5 µM. 4.5% of 410,000 active; in the data active means activity change below about -60%; inconclusive means no clear call, values can overlap the other calls; inactive means above about -39%
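After 16 h attachment at 37C, HFF cells received test compound and HCMV-luciferase (1 PFU/cell); reporter luminescence read 72 h later, data normalized against buffer-only and known inhibitor Salinomycin.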
FMDV inh: blocks foot and mouth disease virus; Potency, µM (series often up to 57.9 µM), actives largely listed as inhibitors; FMDV antiviral cell-based qHTS; AID 1159524; 1.2% of 410,000 active; calls by dose curve; tested in HEK293T cells; further: read-out not given here; nearly all actives have a fitted effect of over 45% in size
VACV mCherry inh: inhibitors of vaccinia virus infection (mCherry reporter signal). Potency, µM (doses to about 36.5 µM), usual class: inhibitors. 0.63% of 310,000 active. AID 720579. Vaccinia virus mCherry reporter infection, fluorescence; calls by dose curve; tested in A549 cells; further: nearly all actives have a fitted effect of over 35% in size
Vaccinia Venus: inhibitors of vaccinia virus (Venus reporter) | Vaccinia virus Venus reporter expression, fluorescence | Potency, µM (doses to about 36.5 µM), hits mostly inhibitors | 0.46% of 330,000 active | AID 720580; calls by dose curve; tested in A549 cells; further: nearly all actives have a fitted effect of over 30% in size
Sm TGR inh: blocks Schistosoma mansoni thioredoxin glutathione reductase. Q962Y6. AID 485364. purified TGR, DTNB reduction, TNB absorbance 405 nm. 3% of 360,000 active. Potency, µM (top dose mostly 114 µM), actives largely listed as inhibitors; further: nearly all actives have a fitted effect of over 60% in size
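Kinetic colorimetric format: TGR-catalysed, NADPH-driven DTNB reduction monitored via TNB absorbance. Enzyme dispensed at 20 nM; compound exposure 15 min at room temperature before reaction start.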
Numbers stand for hits; 0 = inactive; ? = inconclusive; - = no result shown; [ ] = dose if it differs, or a comment. Sampled rows, rich in hits. Any-hit rate of the full collection: about 9.3%. Unless noted, the call rests on the fitted dose curve; in most records, active means well fitted curve in the direction sought with a large enough effect; inconclusive means small, poorly fitted or top-dose-only effect, or another doubt; inactive means no such curve, though single readings can be large; an effect the other way counts as inactive or inconclusive.

SMILES	HCV inhibitor	HCMV antiviral	FMDV inh	VACV mCherry inh	Vaccinia Venus	Sm TGR inh
O=C(O)c1ccccc1C=NN=C1c2ccccc2-c2ccccc21	0	0	0	0	0	-
COC(=O)c1c(NC(=O)c2ccc(C)o2)sc2c1CCCCC2	11µM	0	0	0	0	0
COc1cccc2sc(N3CCN(C(=O)CCS(=O)(=O)c4ccc(F)cc4)CC3)nc12	-	-88	20µM	0	0	0
COc1ccc(-c2nn(C)c3sc(C(=O)Nc4cc(OC)c(OC)c(OC)c4)cc23)cc1OC	-	-98.4	0	0[7.34 µM]	0[7.34 µM]	0
CNCCCCOc1ccccc1-c1ccccc1	13µM	?	0	0	?	0
Cc1ccc(-c2nc3cc(Br)cnc3nc2-c2ccc(C)cc2)cc1	13µM	0	?	0	0	0
Cn1c(=O)c2c(nc(CN3CCN(Cc4ccccc4)CC3)n2Cc2ccc(Cl)cc2)n(C)c1=O	?	-103	0	0	?	0
Cc1ccc(-c2csc(N/N=C/c3ccco3)n2)cc1	?	0	0	0	0	0
O=C(Cc1c[nH]c2ccccc12)N[C@@H](Cc1c[nH]c2ccccc12)C(=O)O	0	0	0	0	0	0
NS(=O)(=O)c1ccc(CNC(=O)/C=C/c2ccco2)cc1	0	0	0	-	-	1.6µM
Cc1ccc(C(=O)Nc2sc3c(c2C(=O)O)CCCC3)o1	?	-62	0	-	-	0
COc1cccc(C(=O)Nc2sc3c(c2C(=O)O)CCCC3)c1	13µM	0	0	?	?	0
O=S(=O)(Nc1nc(SCc2ccc(Cl)cc2)n[nH]1)c1ccc(F)cc1	0	0	?	?	?	0
CN(C)S(=O)(=O)c1ccc(-c2csc(N/N=C/c3ccco3)n2)cc1	?	0	6.3µM	?	0	?
COC(=O)CN1C(=O)N/C(=C/c2ccc(C)o2)C1=O	0	0	0	0	0	28.2µM
COc1cccc(-c2nnc(NC(=O)c3ccc(S(=O)(=O)N4CCOCC4)cc3)o2)c1	13µM	-	0	0	0	0
O=C(CSc1n[nH]c(=O)[nH]c1=O)c1ccccc1	0	-66.6	0	-	?	0
CCS(=O)(=O)N1CCC(C(=O)NCCCN2CCN(c3ccccc3F)CC2)CC1	0	0	-	0	0	0
O=C(NCc1cccc(C(F)(F)F)c1)c1ccc(=O)[nH]c1	0	0	0	0	0	0
COCCN1CCN(Cc2ccc(C(=O)NC(C)C)cc2)C(=O)C1=O	-	0	0	0	0	0
CSCC(C)N1CCC(CO)(CCCc2ccccc2)CC1 (stereo not given)	0	0	0	0	0	0
O=C(CSCc1cccc(Cl)c1)Nc1ccccc1-c1ccccc1	0	-62.7	0	0	0	0
Cc1cc(Cl)ccc1OCC(=O)Nc1cccc(S(=O)(=O)N2CCCC2)c1	7.94µM	?	0	-	-	0
O=C(CSc1n[nH]c(=O)[nH]c1=O)c1cccc([N+](=O)[O-])c1	0	?	0	-	-	0
CC(=O)c1ccc(Nc2c([N+](=O)[O-])ccc3nonc23)cc1	0	0	0	?	0	0
SMILES	HCV inhibitor	HCMV antiviral	FMDV inh	VACV mCherry inh	Vaccinia Venus	Sm TGR inh
Cc1nc(CC(=O)c2c(C)cc(O)cc2O)cs1	0	-71	-	0	0	0
COc1ccc(/C=N/NC(=O)CCC(=O)Nc2ccc(F)cc2)c(OC)c1	0	0	0	0	0	0
CCN(CC(=O)NCc1cccs1)S(=O)(=O)c1cc(NC(C)=O)ccc1OC	0	0	0	-	-	0
COc1cccc(/C=N/Nc2nc3ccccc3[nH]2)c1O	?	-99.2	0	-	-	0
Cn1c(=O)c2c(nc(CN3CCC(Cc4ccccc4)CC3)n2CCN2CCOCC2)n(C)c1=O	0	0	0	-	-	0
CCc1nn(CC(=O)NCCCN2CCN(C)CC2)c(=O)c2cc3occc3n12	0	0	0	0	0	0
N#C/C=C1\n2c(nc3ccccc32)OC12CCCCC2	0	?	0	-	-	0
O=C1c2ccccc2C(Nc2ccc(-c3nc4ccccc4[nH]3)cc2)N1Cc1ccco1 (stereo not given)	10µM	0	0	0	?	0
CC(=O)Nc1ccc(/C=N/Nc2nc3ccccc3[nH]2)cc1	?	0	0	-	-	0
COc1ccc(N=Nc2nc(-c3ccccc3)c(-c3ccccc3)[nH]2)cc1	?	0	0	0	0	0
COc1ccccc1Oc1cc(C#N)c(C#N)cc1-n1nnc2ccccc21	?	-92	?	0	0	0
Cc1ccc(CSC2=Nc3ccccc3C3=NC(CCC(=O)NCCc4ccccc4)C(=O)N23)cc1 (stereo not given)	-	-90.3	?	0	0	0
Cc1ccc(NC(=O)Nc2cnccn2)cc1	0	0	0	?	?	0
COc1ccc(/C=C/CN2CCCC(C(=O)c3ccc(OC)c(F)c3)C2)cc1 (stereo not given)	?	0	?	0	0	0
O=C(Nc1ccc(C(=O)N2CCOCC2)cc1)c1cccs1	?	0	0	0	0	0
O=C(Nc1ccc([N+](=O)[O-])cc1)Nc1cnccn1	0	-81	0	-	-	0
NC(=S)NN=C1c2ccccc2-c2ccccc21	6.31µM	-86.7	?	-	-	0
COCCn1c(CN2CCN(c3cccc(Cl)c3)CC2)nc2c1c(=O)n(C)c(=O)n2C	?	?	0	0	?	0
Cc1ccc(CSCC(=O)Nc2ccccc2C(=O)O)cc1	0	-79.4	0	-	-	0
Cc1ccc(NC(=O)NC2CCCCCCC2)cc1C	0	-84	0	-	-	0
CC(NC(=O)c1cccc(Nc2nc3ccccc3n3nnnc23)c1)c1ccccc1 (stereo not given)	-	-68	?	?	10µM	0
Cc1ccc(NC(=O)CSCC(=O)NCCc2ccccc2)cc1	0	0	0	0	0	0
COc1ccc(N(Cc2cccs2)C(=O)COc2cc(C)c(Cl)c(C)c2)cc1	-	-99	?	0	0	0
CN(C(=O)CCc1ccccc1F)C1CCCN(Cc2ccccc2F)C1 (stereo not given)	0	0	0	0	0	0
OCC1OC(n2cnc3c(NCc4ccccc4O)ncnc32)C(O)C1O (stereo not given)	0	-100	0	?	?	-
COc1ccccc1-c1nnc(C2CCN(S(=O)(=O)c3ccccc3)CC2)o1	-	0	0	0	0	0
COc1cc2c(cc1OC)C(=Cc1ccc(N(C)C)cc1)C=C2	10µM	0	0	?	0	-
CCOC(=O)c1c(CN2CCOCC2)n(-c2ccccc2)c2cc(Br)c(OC)cc12	?	0	0	-	-	0
